Pf apPOL inh = Pf-apPOL inhibitors, biochemical, fluorescence; inhibition, % at 10 µM; 210,000 compounds, 0.25% hits; Plasmodium falciparum apicoplast DNA polymerase (apPOL); Recombinant Pf-apPOL, molecular beacon fluorescence, 1.5 h
mHTT-CaM PPI inh = mutant huntingtin-calmodulin interaction inhibitors – biochemical, AlphaScreen, primary screen | 190,000 compounds, 3.6% hits | P42858 | inhibition, % at 15 µM | AlphaScreen His-mHTT/GST-CaM binding, luminescence;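 note: 0% = both proteins with DMSO and 100% = one protein alone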
Numbers without * were called inactive; i = inactive; . = no result given; + = active, no number; ! = not active in a repeat. Many of the other results were omitted from the sample, so hits are more common in it than they were. Cut-off read from the data, not from the text of the source: active = inhibition above about 50%; inactive = the rest.

SMILES	Pf apPOL inh	mHTT-CaM PPI inh
C=CCSc1nnc2c(n1)OC(c1ccc(N(C)C)cc1)N(C(C)=O)c1ccccc1-2 (centres undefined)	-17.2	64.0*
CNc1nccc(N2CCC(CC(=O)NCCOC)CC2)n1	1.0	-2.0
COc1ccc(OC)c(NC(=O)c2ccc(Cl)cc2)c1	-3.4	-5.5
CCOc1ccc(S(=O)(=O)N2CCCC(C)(C(=O)NCc3ccccc3)C2)cc1 (centres undefined)	0.6	5.5
CC(=O)N(C1=C(N2CCOCC2)C(=O)c2ccccc2C1=O)c1ccc(Cl)c(Cl)c1	-7.7	95.8*
COc1cc(C)c(C)cc1S(=O)(=O)n1nnc2ccccc21	-2.3	88.5*
COCCNC(=O)c1cnn2c(C)c(Cc3ccc(F)cc3)c(C)nc12	-8.6	19.0
O=C(C1CCN(Cc2ccc(OCc3ccccc3)cc2)CC1)N1CCN(c2ccccc2)CC1	-6.8	63.3*
O=C(Nc1nc2ccccc2[nH]1)c1ccc(-n2ccnc2)nn1	-0.1	94.1*
CCN1c2cc(C)ccc2-n2cccc2C12CCN(C(=O)NC(C)C)CC2	1.9	99.5*
CCn1nc(CNC(=O)c2ccc(F)c(F)c2)c2ccccc21	0.8	-8.4
COc1cccc(CNC(=O)c2cc3c(n2C)CCN(Cc2cccc(OC)c2)C3)c1	-4.3	59.2*
CCOc1ccc2nc(NC(=O)/C=C/c3ccc([N+](=O)[O-])cc3)sc2c1	3.2	1.0
Cc1ccc(-c2ccc(CN3C(C)C(=O)N(Cc4cn(CC5CCCCC5)nn4)CCS3(=O)=O)cc2)cc1 (centres undefined)	-7.3	29.7
CC(C(=O)Nc1nc2c(s1)CCCC2)n1nc(-c2ccc(F)cc2)ccc1=O (centres undefined)	-1.4	87.5*
O=[N+]([O-])c1ccc(N=Cc2cc(Br)cc([N+](=O)[O-])c2O)cc1	-3.8	15.0
O=C(Cn1nnc2ccccc21)c1ccc([N+](=O)[O-])cc1	2.1	5.0
CC1=NN(c2cccc(Cl)c2)C(=O)/C1=C/c1ccc(Cl)c([N+](=O)[O-])c1	3.2	76.0*
Cn1c(SCC(=O)n2c3c(c4ccccc42)CCCC3)nnc1-c1ccc(N)cc1	-3.2	16.1
CCCCN(C)Cc1c(O)ccc2c1OC(=Cc1ccco1)C2=O	-1.8	-8.3
COc1cc(/C=C2\C(=O)NN(c3ccc(C)c(C)c3)C2=O)cc(Cl)c1OC	-6.5	58.0*
Cc1cccc(-c2nc3cc(N)ccc3o2)c1	-6.6	0.1
CC(C)CC(=O)N1CCc2c(c(C(=O)NCc3ccccc3)nn2C)C1	-6.9	17.8
c1ccc(C2=NC(c3ccccc3)(c3ccccc3)c3ccccc3N2)cc1	.	61.2*
Cc1cc(C)c(S(=O)(=O)N=C2C=CC(=O)C(Br)=C2)cc1C	-7.1	58.0*
SMILES	Pf apPOL inh	mHTT-CaM PPI inh
CCOc1ccc(C(=O)N2CCc3c(c(C(=O)NCc4ccc(F)cc4)nn3C)C2)cc1	-10.1	-8.7
CC1NC2(CCN(S(=O)(=O)c3ccc(F)cc3)CC2)N(Cc2ccccc2)C1=O (centres undefined)	-1.6	0.4
O=C1C(=O)N(CN2CCCCCC2)c2ccccc21	-3.5	77.0*
COc1cc2oc(-c3ccccc3)cc(=O)c2c(O)c1CN(C)C	26.9	100.3*
C=CCN(C#N)c1nc(NC(C)C)nc(NC(C)C)n1	6.6	-2.0
O=C(Nc1cccnc1Cl)c1cc2n(n1)C(C(F)(F)F)CC(c1ccc3c(c1)OCO3)N2 (centres undefined)	-4.6	15.0
C[C@H](c1ccccc1)N1C[C@H](COCc2ccccc2)Oc2cc(N3CCC[C@@H]3CO)ccc2S1(=O)=O	-9.6	29.7
O=C(Nc1nc2c(F)cccc2s1)c1ccc([N+](=O)[O-])o1	2.6	3.5
COc1cccc(CN2CCc3c(cc(C(=O)Nc4cc(C)ccc4OC)n3C)C2)c1	-5.4	85.8*
CCc1ccc(NC(=O)c2cc(S(=O)(=O)NC(C)CC)ccc2F)cc1 (centres undefined)	-3.5	0.0
O=C(CSc1nc(-c2ccccc2)cn1-c1ccccc1F)Nc1ccccc1	5.2	54.0*
Cc1ccc(C2CN(C(=O)c3cccs3)CC2C(=O)N2CCOCC2)cc1 (centres undefined)	-4.0	6.7
C=CCNC(=O)C1=Cc2cc(Cl)ccc2OC=C1	-9.2	-9.6
CCC(=O)N1CCN(c2nc(C)nc(C)c2Cc2ccc(Cl)cc2Cl)CC1	4.2	51.9*
Cc1ccc(NC(=O)N2CCC3(CC2)Nc2cc(F)ccc2-n2cccc23)cc1F	-4.0	86.5*
COc1ccc(OC)c(C(=O)C=Cc2cc(OC)c(OC)c(OC)c2)c1	-10.6	22.0
CC(=O)N1CCN(CC(=O)N2N=C(c3ccccc3)CC2c2ccc(F)cc2)CC1 (centres undefined)	-2.0	29.7
Cc1cccc(C(=O)Nc2ccc(O)c(-c3nc4cc(C)c(C)cc4o3)c2)c1	-0.9	1.9
Cc1nc2c(C(=O)N3CCCCC3)cnn2c(C)c1Cc1ccccc1Br	-8.9	41.0
COc1cc(CN2CCCC(CO)C2)cc2c1OCO2 (centres undefined)	-0.7	-3.1
O=C(O)c1cccc(S(=O)(=O)Nc2ccc(I)cc2)c1	-1.7	-4.8
COc1ccc2c(c1)CN(Cc1ccc(Cl)cc1)CO2	-9.3	12.0
CC(C)(C)c1ccc(C=C2SC(=S)N(CCC(=O)O)C2=O)cc1	0.7	34.3
O=C(CN(c1ccccc1)S(=O)(=O)c1ccc(Cl)cc1)Nc1ccc2c(c1)OCO2	-2.4	11.3
O=C(Nc1cccc(-c2ccc(N3CCCCC3)nn2)c1)c1ccccc1[N+](=O)[O-]	3.4	11.9
SMILES	Pf apPOL inh	mHTT-CaM PPI inh
CCCSc1nc2c(cnn2-c2ccc(C)c(C)c2)c(=O)[nH]1	-5.3	-8.0
O=C(NC1CCCC1)C1c2ccccc2C(=O)N1Cc1ccccc1Cl (centres undefined)	0.7	53.0*
Cc1ccc(NC(=O)C2CC(=O)N(c3ccccc3C)C2)cc1C (centres undefined)	-3.1	-0.2
CCC(=O)N(c1ccccc1)C1CC(C)Nc2ccccc21 (centres undefined)	-0.2	16.4
O=C(NCc1ccccn1)c1cc2n(n1)CCCC2	-1.9	-4.1
CC(C)c1cc(C2CCCN2C(=O)Nc2ccc(F)cc2F)on1 (centres undefined)	-2.7	-2.5
COc1ccc(C(=CCl)c2ccc(OC)c(Br)c2)cc1Br	.	-65.3
CN(C)c1ccc(CN2CCc3c([nH]c4ccccc34)C2)cc1	-39.7	59.7*
COc1ncc(C(=O)N2CCN(c3ccccc3Cl)CC2)cn1	0.9	-4.1
Cc1noc(C)c1CCC(=O)N1CCN(c2c(C)nn(C3CCS(=O)(=O)C3)c2C)CC1 (centres undefined)	-5.8	-12.6
CN(C)c1ccc(C(=O)Nc2cnc(N3CCCCC3)nc2)cc1	-5.2	11.4
Cc1ccc(NC(=O)CC2Nc3cc(C)c(C)cc3NC2=O)c(Br)c1 (centres undefined)	-6.2	64.4*!
COc1ccc(C(=O)C=CNc2cccc(Cl)c2)cc1	-6.5	2.0
CSc1ccc(/C=C2\C(=O)Nc3ccc(Br)cc32)cc1	3.3	39.0
COc1c(Cl)cc(/C=C2/SC(=N)NC2=O)cc1Cl	-5.3	2.0
CC(C)(O)C#Cc1ccc(N2C(c3ccsc3)=Cc3ccc(F)cc3C2c2c[nH]c3ccc(C#N)cc23)cc1 (centres undefined)	-4.3	-6.7

Bioassay records as filed in PubChem BioAssay.
